Most compounds without a hit are left out; they make up all but 2.2% or so of the library.
VLA-4 inh – inhibition in human VLA-4 binding assay, primary screen, VLA-4 allosteric modulator project, MLPCN library, flow cytometry, VLA-4 expressing cells; ligand binding flow cytometry; Integrin alpha-4 (Homo sapiens), P13612; inhibition, % (about 7 µM as worked out from the volumes in the protocol); AID 2557, 2010; hit rate 0.2% among 330,000; in the data active = inhibition above about 50%
Target sequence (P13612 whole entry, looked up): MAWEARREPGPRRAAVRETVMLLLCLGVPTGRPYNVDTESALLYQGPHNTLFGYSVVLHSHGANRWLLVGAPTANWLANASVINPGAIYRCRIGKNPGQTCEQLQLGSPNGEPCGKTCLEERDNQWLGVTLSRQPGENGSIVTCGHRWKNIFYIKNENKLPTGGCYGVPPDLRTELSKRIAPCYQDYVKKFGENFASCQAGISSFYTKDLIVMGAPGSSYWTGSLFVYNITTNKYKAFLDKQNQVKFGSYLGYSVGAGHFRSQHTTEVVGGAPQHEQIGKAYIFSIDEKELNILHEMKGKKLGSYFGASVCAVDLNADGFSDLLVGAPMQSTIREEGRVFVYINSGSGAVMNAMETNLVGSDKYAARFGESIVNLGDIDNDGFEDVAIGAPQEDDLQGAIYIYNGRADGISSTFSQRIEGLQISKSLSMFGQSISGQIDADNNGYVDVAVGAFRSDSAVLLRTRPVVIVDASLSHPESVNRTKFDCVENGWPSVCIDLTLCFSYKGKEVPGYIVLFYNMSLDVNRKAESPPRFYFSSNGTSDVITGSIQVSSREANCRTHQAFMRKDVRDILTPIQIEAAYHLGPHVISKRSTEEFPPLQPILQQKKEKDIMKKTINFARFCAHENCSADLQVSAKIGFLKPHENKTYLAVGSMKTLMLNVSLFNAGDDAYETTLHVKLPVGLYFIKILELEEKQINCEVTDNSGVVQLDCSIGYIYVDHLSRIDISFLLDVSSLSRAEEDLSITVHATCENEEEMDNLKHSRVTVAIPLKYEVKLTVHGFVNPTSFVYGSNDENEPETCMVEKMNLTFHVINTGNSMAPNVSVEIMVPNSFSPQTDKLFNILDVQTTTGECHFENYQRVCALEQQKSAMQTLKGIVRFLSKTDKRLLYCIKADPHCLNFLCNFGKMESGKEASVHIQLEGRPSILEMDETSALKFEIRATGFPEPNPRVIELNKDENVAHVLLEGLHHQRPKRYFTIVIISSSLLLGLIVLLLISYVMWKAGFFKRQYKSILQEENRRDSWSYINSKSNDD
Platelet DG rel – inhibitors of platelet dense granule secretion, primary screen, cell-based, MLPCN, human platelets; human platelet-rich plasma, SFLLRN dense granule ATP release, luminescence; inhibition, %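 (compounds screened at 7.5 µM in platelet-rich plasma)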; hit rate 0.22% among 300,000;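 active = mean replicate score, as percent of positive control, at or above 50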
HIF act – HIF pathway transcriptional activators, primary screen, cell-based, U2OS HRE-luciferase, luminescence | activation, % at 7.5 µM (by protocol) | AID 1910, 2009 | hit rate 0.32% among 300,000 | U2OS HRE-luciferase reporter; normalized: DMSO 0%, desferrioxamine 100%;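 active = mean activation of at least 10% of the iron chelator positive control signal, with at least half of replicates also reaching 10%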
AI-2 QS mod – Vibrio harveyi AI-2 quorum sensing modulators, primary screen, JMH597 strain, luminescence/OD600 ratio. activity change, % at 7.5 µM. Vibrio harveyi JMH597 AI-2 luminescence/OD600 ratio, 9 h; active compounds read low; strain lacks LuxN and CqsS sensors; 0 = neutral-control median. hit rate 0.4% among 300,000; in the data active = activity change below about -75%, passing the limit was not always enough;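 also: luminescence divided by OD600 gain over 9 h not by final OD600 alone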
CHT block – inhibitors of human choline transporter CHT. AID 488975, 2010. hit rate 0.86% among 310,000. B-score at 10 µM. CHT-expressing cells, membrane potential dye, choline response; active compounds read low;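 active = B-score over 3 SD under the library average, and starting fluorescence ratio not unusually high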;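 also: choline stimulus applied at its EC90 after an EC20 pre-addition; B-score computed on integrated fluorescence ratio after choline addition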
CHT PAM – CHT positive allosteric modulators, primary screen, cell-based, membrane potential dye, choline EC20. B-score at 10 µM. hit rate 0.49% among 310,000. CHT-expressing cells; active compounds read high; LV-AA mutant CHT in HEK293 cells;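 active = initial fluorescence not abnormally high and integrated response B-score, plate-corrected, over 3 SD above library mean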
CHT activ conf – CHT activators, confirmation, cell-based, membrane potential dye, duplicate; shares compounds with CHT PAM; CHT-expressing cells, membrane potential dye fluorescence (FDSS); % of choline EC20–EC90 response window; HEK293 expressing CHT LV-AA mutant; choline added at its EC20; activation, % at 10 µM; hit rate 91% among 2,500; AID 504833, 2011;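 active = primary screen active, with duplicate mean activation above negative control mean plus 3 SD, cut at about 11% in these data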
HEK293 MP dye – membrane potential response in parental HEK293 cells, counter-screen for CHT activator project, cell-based, membrane potential dye | shares compounds with CHT PAM | membrane potential dye fluorescence (FDSS); measured after EC20 choline addition | ratio readout change at 10 µM, hits read low | hit rate 62% among 2,500 | AID 623908, 2012;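 active = duplicate-averaged ratio beyond 3 SD from buffer wells, up or down, though filed actives are nearly all decreases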
Starred values were filed as active, the others as inactive; i = inactive; ? = inconclusive; . = not tested or not shown.

SMILES | VLA-4 inh | Platelet DG rel | HIF act | AI-2 QS mod | CHT block | CHT PAM | CHT activ conf | HEK293 MP dye
Cc1nc2ccccc2n1CCOc1ccccc1 | -5 | 18 | 1 | -1 | i | i | . | .
CCOCCn1c2ccccc2c2nc3ccccc3nc21 | -3 | -1 | 0 | 7 | i | i | . | .
Cc1ncoc1C(=O)N1CCc2c([nH]c3ccccc23)C1c1ccccc1F (stereo not drawn) | 14 | 1 | 0 | 18 | i | i | . | .
Cc1ccc2c(CSc3nc4ccccc4c(=O)n3CCCO)cc(=O)oc2c1C | 17 | -2 | -1 | -4 | i | 6.9* | 15* | i
CCCCCCn1c(CN2CCN(CCO)CC2)nc2c1c(=O)n(C)c(=O)n2C | 13 | 11 | 0 | -6 | i | 8.1* | 60* | -56*
O=C(CNc1cccc(S(=O)(=O)N2CCCC2)c1)Nc1ccc(C(F)(F)F)cc1 | -32 | -4 | 1 | 4 | i | i | . | .
C/C(=N\NC(=O)c1ccccc1)c1cccc(Br)c1 | 1 | 5 | 2 | -10 | i | i | 5 | i
CSC1=NSC2=NC(=O)/C(=C\c3ccc(OC(=O)c4ccco4)cc3)C(=N)N12 | 2 | 4 | 1 | 0 | i | i | . | .
Cc1c(CCOC(=O)c2ccc([N+](=O)[O-])cc2)sc[n+]1CC(=O)c1ccccc1 | 6 | 3 | 0 | 22 | i | 7.1* | 58* | -52*
CS(=O)(=O)N1CCN(c2ccc([N+](=O)[O-])c(NCCN3CCOCC3)c2)CC1 | 5 | 2 | 0 | 13 | i | i | 32* | -40*
Cc1cccc(C)c1NC(=S)Nc1ccc(F)cc1 | 18 | 2 | 0 | 12 | i | i | . | .
O=C(Nc1cc([N+](=O)[O-])ccc1N1CCCC1)c1ccccc1 | 14 | 12 | 0 | 0 | i | i | . | .
Nn1c(-c2ccccc2)cc(-c2ccccc2)cc1=O | -7 | -2 | 0 | 8 | i | i | . | .
Cc1c2ccccc2cc(Cc2ccccc2)[n+]1C | -4 | 9 | 0 | 0 | i | 6.7* | 68* | -76*
C/C(CCc1ccc2c(c1)OCO2)=N\NC(=O)c1ccccc1 | 1 | 1 | 1 | 11 | i | i | . | .
Cc1cc(C2=NNC(=NC3CC3)SC2)c(C)n1-c1c(C)n(C)n(-c2ccccc2)c1=O | -3 | -4 | -1 | 9 | i | i | . | .
CN(C)C(CNC(=O)c1ccc(-c2ccccc2)cc1)c1ccccc1 (stereo not drawn) | 12 | -2 | 0 | 18 | i | i | . | .
CCc1ccc(C(O)(CNCc2ccccc2)c2ccccc2)cc1 (stereo not drawn) | -3 | -1 | 1 | 32 | i | i | 24* | i
CN1CCN(c2ccccc2NC(=O)c2cccc([N+](=O)[O-])c2)CC1 | 29 | 9 | 0 | 6 | i | i | 52* | -44*
CC[n+]1c(C)sc2c3ccsc3ccc21 | -2 | -4 | 0 | 20 | i | 10* | 48* | -50*
CC1CC(C)CN(c2nc3c(c(=O)n(C)c(=O)n3C)n2CCSc2ncccn2)C1 (stereo not drawn) | 0 | 1 | 0 | 4 | i | i | . | .
Cc1cccc(N=Cc2[nH]c3ccc(Br)c(Cl)c3c2O)c1 | i | . | . | . | i | i | 12* | i
Cc1nn(-c2ccccc2)c(C)c1/C=N/n1c(-c2ccc(Cl)cc2)n[nH]c1=S | 10 | -13 | -3 | 36 | i | i | 8 | i
CCOC(=O)c1c(C)n(C)c2ccc(OC)c(NC(=O)CCN3CCC(Cc4ccccc4)CC3)c12 | 15 | 8 | -1 | 7 | i | i | 7 | i
CCCCCCCC[n+]1cccc2c3ccccc3ccc21 | 10 | 23 | -1 | 29 | i | 6.8* | 19* | -26*
SMILES | VLA-4 inh | Platelet DG rel | HIF act | AI-2 QS mod | CHT block | CHT PAM | CHT activ conf | HEK293 MP dye
CC(=O)OCCCn1c(C)[n+](C)c2cc(Cl)c(Cl)cc21 | 12 | -2 | 0 | 18 | i | 9.7* | 67* | -62*
Cn1ncc(C#N)c1/N=C/N(Cc1ccccc1)Cc1ccccc1 | 3 | -4 | 0 | 10 | i | 16* | 46* | i
COc1ccc(OC)c2c(C)cc(N3CCCN(C)CC3)nc12 | 1 | -1 | 0 | 5 | i | 8* | 46* | -74*
Cc1cc(C)nc(/N=C(\N)Nc2ccc(S(=O)(=O)Nc3nccc(C)n3)cc2)n1 | -14 | 13 | 0 | 33 | i | 7.2* | 58* | -56*
COc1ccc(C(=O)NNC(=S)NC(=O)c2cccnc2)cc1 | -2 | 29 | 0 | ? | i | i | . | .
Cc1ccc(C)c(N2CCN(C(=O)COc3cc(=O)n(C)c4ccccc34)CC2)c1 | 15 | -8 | 0 | 6 | i | i | . | .
O=C(N/N=C/c1ccc(O)cc1)c1cc[n+](Cc2ccccc2)cc1 | 1 | 25 | -5 | 49 | i | i | 37* | -29*
Cc1cccc(NC(=O)c2nc[nH]c2C(=O)N[C@@H](C)C(=O)OC(C)(C)C)c1 | -22 | 1 | 0 | 28 | i | i | . | .
CCn1c2ccccc2c2cc(CNCc3ccc(OC)cc3OC)ccc21 | 36 | 7 | -6 | 12 | i | 16* | 9 | i
N#Cc1ccc(NC(=O)CN2C(=O)NC(Cc3ccccc3)C2=O)cc1 (stereo not drawn) | 0 | -3 | -1 | -15 | i | i | . | .
COC(=O)c1ccc(N2CCN(C)CC2)c(NC(=O)c2cccs2)c1 | -4 | 6 | 1 | . | i | 6.7* | 33* | -71*
COc1ccc(C2=NCCn3cccc32)c(OC)c1 | -4 | 8 | 0 | 10 | i | i | 43* | -49*
Cc1cc(N2CC(C)OC(C)C2)nc2ccccc12 (stereo not drawn) | -4 | 6 | 0 | 16 | i | 6.6* | 28* | -55*

Compound activity deposited in PubChem by several laboratories.
